Most compounds without a hit are left out; they make up all but 3.3% or so of the library.
Sm TGR inh – blocks Schistosoma mansoni thioredoxin glutathione reductase; Q962Y6; purified TGR, DTNB reduction, TNB absorbance 405 nm; Potency, µM (doses to about 114 µM), inactives show top-dose activity change, negative = inhibition, hits mostly inhibitors; hit rate 3% among 360,000; AID 485364; note: nearly all actives have a fitted effect of over 60% in size
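TGR 20 nM + NADPH 100 uM (dispensed conc.), cpd preinc 15 min RT; start with NADPH (500 uM addition) then DTNB (15 mM addition). Kinetic TNB absorbance, 405 nm filter. Four-parameter Hill fit across titration.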
AmpC detergent – blocks E. coli AmpC beta-lactamase in detergent assay; Potency, µM (doses to about 114 µM), for the others: at the top dose activity change, negative = inhibition, most hits filed as inhibitors; AID 485294; hit rate 0.041% among 370,000; AmpC hydrolysis of nitrocefin, absorbance 480 nm, 0.01% Triton;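 note: 0% = no-compound wells and -100% = no-enzyme wells; nearly all actives have a fitted effect of over 25% in size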
Target sequence (P00811 whole entry, looked up): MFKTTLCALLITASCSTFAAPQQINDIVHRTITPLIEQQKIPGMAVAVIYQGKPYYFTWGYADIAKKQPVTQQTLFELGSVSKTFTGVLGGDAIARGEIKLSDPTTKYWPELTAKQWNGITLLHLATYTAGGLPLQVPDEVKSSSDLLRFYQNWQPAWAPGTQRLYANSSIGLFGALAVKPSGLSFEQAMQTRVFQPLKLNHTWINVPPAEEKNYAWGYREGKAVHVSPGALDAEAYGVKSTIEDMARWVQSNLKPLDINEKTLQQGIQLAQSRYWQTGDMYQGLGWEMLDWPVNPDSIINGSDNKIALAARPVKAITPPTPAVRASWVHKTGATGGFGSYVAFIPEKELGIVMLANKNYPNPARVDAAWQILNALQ
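20 mM phosphate pH 7.0 + 0.01% (detergent screen) or 0.0001% Triton X-100; 5.3 nM AmpC reagent; cpd preinc 15 min RT; nitrocefin (800 uM stock) to start; A480 q20 s × 4 min; Activity was normalised to no-enzyme and no-compound control wells.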
AmpC inh no detg – blocks E. coli AmpC beta-lactamase in detergent-free assay | P00811 | AmpC nitrocefin hydrolysis, absorbance 480 nm, 0.0001% Triton | Potency, µM (highest dose often 57.1 µM), inactives show at the top dose activity change, negative = inhibition, usual class: inhibitors | hit rate 0.52% among 330,000;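 note: plate controls were no compound for no effect and no enzyme for full effect; nearly all actives have a fitted effect of over 20% in size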
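20 mM phosphate pH 7.0 + 0.01% (detergent screen) or 0.0001% Triton X-100; 5.3 nM AmpC reagent; cpd preinc 15 min RT; nitrocefin (800 uM stock) to start; A480 q20 s × 4 min; Activity was normalised to no-enzyme and no-compound control wells.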
Active calls of the source: *; ? = inconclusive; . = no result given; [ ] = remark or other dose. Calls come from the whole dose curve; as a rule, active = well fitted curve in the direction sought with a large enough effect; inconclusive = small, poorly fitted or top-dose-only effect, or another doubt; inactive = no such curve, though single readings can be large; an effect the other way counts as inactive or inconclusive. Unless noted, % is set by controls: 0 for no effect and ±100 for the full control effect; potency is the fitted concentration of half-maximal effect.

SMILES	Sm TGR inh	AmpC detergent	AmpC inh no detg
Cn1nc(-c2ccccc2F)c2cc(C(=O)N3CCN(c4ccccc4F)CC3)sc21	-3%	0%	.
COc1ccc(Cl)c(Cn2c(NCCN)nc3c2c(=O)n(C)c(=O)n3C)c1	1%	-5%	.
O=c1cc(-c2ccc(C3CCCCC3)cc2)[nH][nH]1	4%	-6%	14µM*
CCCNC(=O)CS(=O)(=O)Cc1nc(-c2ccccc2C)oc1C	50µM*	-5%	3.5µM*
Cc1cccc(CS(=O)(=O)c2ncc(Cl)c(C(=O)Nc3c(C)cccc3C)n2)c1	7.1µM*	1%	-9%
Cc1ccc(NC(=O)c2cnc(SCC(=O)N3CCOCC3)n(C)c2=O)cc1C	-1%	0%	.
CCc1cccc(CC)c1NC(=O)C(Cc1ccccc1)NS(=O)(=O)c1cccc2nsnc12 (stereo not drawn)	2%	-5%	.
CCCCOC(=O)C1[C@H]2C(=O)N(Cc3cccs3)C[C@]23C=C[C@H]1O3 (stereo partly drawn)	-8%[11.4 µM]	-2%	76%
S=C(NCC1CCCO1)N1CCN(c2ccccc2)CC1 (stereo not drawn)	-2%	4%	-12%
O=C(NC1CC(=O)N(c2ccc(F)cc2)C1)c1ccco1 (stereo not drawn)	8%	5%	.
CCc1nnc(NS(=O)(=O)c2ccc(NC(=O)/C=C/c3ccccc3Cl)cc2)s1	.	-1%	-43%
Cc1ccc(NC(=O)Cn2c(-c3ccc4c(c3)OCO4)cn(-c3ccccc3)c2=O)cc1	1%	5%	.
O=C(CCCCCNc1nc(=S)[nH]c2ccccc12)NCCc1ccc(Cl)cc1	-1%	-5%	20µM*
Cc1ccc(CNC(=O)CCS(=O)(=O)c2cc3c4c(c2)CCN4C(=O)CC3)cc1	35%	2%	.
COc1ccc(NC(c2ccccc2)c2ccncc2)cc1 (stereo not drawn)	40µM*	1%	-10%
Cc1ccc(S(=O)(=O)c2c(O)cc(C)c(NS(=O)(=O)c3ccc(Cl)cc3)c2C)cc1	-1%	3%	.
CCN(c1ccc(C)cc1C)S(=O)(=O)c1nnc(NC(=O)c2ccco2)s1	50µM*	-14%	-45%
CCc1ccc(NC(=O)C(=O)NCCc2sc(-c3ccc(OC)c(OC)c3)nc2C)cc1	5%	3%	.
c1ccc(-n2ncc3c(NCCN4CCCCC4)ncnc32)cc1	50µM*	?	-19%
COC(=O)C1=C(C)NC(=S)NC1c1sccc1C (stereo not drawn)	-4%	4%	-6%
CCOc1ccc(C(=O)NCC(=O)NCC(c2ccco2)N2CCCCC2)cc1 (stereo not drawn)	89µM*	4%	1%
COc1cccc(CN2CCCN(Cc3ccc(F)cc3)S2(=O)=O)c1	5%	10%	.
O=C(/C=C/c1ccc(-c2ccccc2)o1)c1ccccc1	?	-15%	-33%
COc1cc(OC)c(C2CC(=O)N3CN(c4ccccc4C)CSC3=C2C#N)cc1OC (stereo not drawn)	32µM*	-7%	1%
Cc1ccc(NC(=O)CCc2ccc(C)o2)c(C)c1	-9%	0%	0%
SMILES	Sm TGR inh	AmpC detergent	AmpC inh no detg
COc1ccccc1N=Cc1nc(-c2ccccc2)oc1OC(C)=O	?	2%	-27%
O=C(NC(=S)Nc1ccc(S(=O)(=O)Nc2nccs2)cc1)c1ccccc1F	-6%	1%	-23%
O=C(CCS(=O)(=O)c1cc(Br)cc2c1N(C(=O)C1CC1)CC2)N1CCN(c2ccc(F)cc2)CC1	-18%	16%	.
C=CCNC(=S)Nc1ccc2cn[nH]c2c1	40µM*	0%	-5%
CCOP(=O)(OCC)/C(=N/OC(=O)c1ccc(Cl)cc1Cl)C(N)=O	6.3µM*	4%	-21%
O=c1cc(-c2ccc(F)cc2)[nH][nH]1	6%	-14%	-39%
Cc1[nH]c2ccc(Br)cc2c(=O)c1CN1CCCCCC1	-1%	0%	-6%
COc1ccc2cc(C(=O)/C=C/c3cc(OC)c(O)c(OC)c3)ccc2c1	-35%	10%	14%
CCOc1ccc(N2C(=O)CC(N(C)Cc3ccccc3)C2=O)cc1 (stereo not drawn)	32µM*	-13%	-3%
Cc1[nH]nc2c1C(Cc1ccccc1)C(C#N)=C(N)O2 (stereo not drawn)	20µM*	-3%	-18%
COC(=O)c1ccc(Cl)cc1NC(=O)N1CCCn2nc(C)cc21	4%	11%	.
Cc1sc(-n2c(C)cc(/C=C3\SC(=S)NC3=O)c2C)c(C#N)c1C	-17%	-6%	14µM*
CCOC(=O)C(c1ccccc1)C(Nc1ccc(F)cc1)c1ccccn1 (stereo not drawn)	-10%	-5%	35%
O=C(c1ccco1)N1CCN(S(=O)(=O)c2cccs2)CC1	-5%	-2%	-11%
CCCn1c(CCC(=O)O)ccc1-c1ccc(F)cc1	?	-18%	-24%
C[C@H]1c2cccc(O)c2C(O)=C2C(=O)[C@]3(O)C(O)=C(C(N)=O)C(=O)[C@@H](N(C)C)C3[C@@H](O)C21 (stereo partly drawn)	-15%	-19%	-38%
Nc1ccc(Cl)cc1C(=O)c1ccccc1	14%	1%	-28%
Cc1cc(=O)[nH]c(SCC(=O)C23CC4CC(CC(C4)C2)C3)c1C#N	16µM*	?	-29%
Cc1ccc(-c2nc3c(c(=O)[nH]c(=O)n3Cc3ccccc3)n2C)o1	3.5µM*	2%	-24%
Cn1c(=O)c(=O)n(C)c2cc([N+](=O)[O-])c([N+](=O)[O-])cc21	20µM*	?	-2%
Fc1cccc(CNc2ncnc3ccc(-c4ccccc4Cl)cc23)c1	3%	?	-10%
Cc1ccc(-n2ncc3c(NCCC4=CCCCC4)ncnc32)cc1	1%	-4%	.
Fc1ccc(Br)cc1C1C=C(c2ccc(Br)cc2)Nc2nnnn21 (stereo not drawn)	-24%	6%	.
CC1CCN(C(=O)c2[nH]cnc2C(=O)Nc2ccon2)CC1	40µM*	6%	-8%
COc1cccc(C2Nc3c(F)cc(Br)cc3C3C=CCC32)c1OC (stereo not drawn)	12%	-16%	-9%
CC(=O)Nc1ccc(S(=O)(=O)N2CCC(n3c(C)nc4cccnc43)CC2)cc1	-6%	4%	.
COc1ccc(C(=O)NC(=S)Nc2ccc3[nH]c(=O)[nH]c3c2)cc1	-30%	-6%	-14%
O=C(COC(=O)Cc1ccccc1)Nc1cc(S(=O)(=O)N2CCCCC2)ccc1Cl	-11%	0%	-23%
COc1ccccc1N1CCN(S(=O)(=O)CCNC(=O)COc2ccc(C(C)C)cc2)CC1	2%	15%	.
CCCCn1c(=O)c(CCC(=O)O)nc2ccccc21	-30%	-7%	-13%
